The full data set covers some 7,900 targets. This sample favours those with a hit. About 0.6% of all pairs of compound and target were hits.
Assays:
Test in all cases: log2 fold change, soluble protein after heating vs DMSO (PISA); higher = thermal stabilisation; K562 cells, 10 uM, 30 min; active = over 0.2 and 3.5 SD of the protein, either way, in both replicates (recomputed)
erlotinib = compound: C#Cc1cccc(Nc2ncnc3cc(OCCOC)c(OCCOC)cc23)c1 [erlotinib]
Method in brief: (§1)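 K562 cells at 2×10^6 cells/mL were treated for 30 min with 10 μM compound, and aliquots were heated for 3 min over 48°C-58°C before pooling. Extraction used PBS with 0.5% NP-40 at 4°C, and soluble protein was the supernatant after 21,000xg for 90 min, measured by TMTpro 16plex LC-MS/MS with channel sums equalised. Thermal stability values, relative to control samples and from duplicates, are log2 fold changes.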

[1] = compound: C/C(=N\NC(=O)C1=CC(=CC=C1)S(=O)(=O)N2CCOCC2)/C3=C(C=CC(=C3)Cl)O
Method in brief: as §1

[2] = compound: C1=CC(=C(C=C1Cl)C2=NC3=NC=CN=C3C(=N2)NC4=CC=NC=C4)F
Method in brief: as §1

[3] = compound: C1=CC(=CC=C1C2=NC3=C(N2)C=C(C=C3)C(=O)N)OC4=CC=C(C=C4)Cl
Method in brief: as §1

[4] = compound: C1=CC2=C(C=CC(=C2)/C=C\3/C(=O)NC(=NCC4=CC=CS4)S3)N=C1
Method in brief: as §1

[5] = compound: C1=CC2=NC=CN=C2C=C1/C=C/3\C(=O)NC(=O)S3
Method in brief: as §1

[6] = compound: C1=CC=C(C=C1)C2=NC(=C(N2)C3=CC=NC=C3)C4=CC(=C(C=C4)Cl)O
Method in brief: as §1

[7] = compound: C1=CC=C2C(=C1)C3=NNC4=CC=CC(=C43)C2=O
Method in brief: as §1

[8] = compound: C1CCN(C1)C(=O)NC2=CC=CC(=C2)NC3=NC=C(C(=N3)NCCC4=CN=CN4)Br
Method in brief: as §1

[9] = compound: C1CN(CCC1(CC2=CC=C(C=C2)Cl)N)C3=NC=NC4=C3C=CN4
Method in brief: as §1

IRAK-1-4 Inhibitor I = compound: C1COCCN1CCN2C3=CC=CC=C3N=C2NC(=O)C4=CC(=CC=C4)[N+](=O)[O-] [IRAK-1-4 Inhibitor I]
Method in brief: as §1

ibrutinib = compound: C=CC(=O)N1CCC[C@@H](n2nc(-c3ccc(Oc4ccccc4)cc3)c3c(N)ncnc32)C1 [ibrutinib]
Method in brief: as §1

[10] = compound: CC(=O)c1cnc2ccc(-c3cc(Cl)c(O)c(Cl)c3)nc2c1N[C@H]1CC[C@H](CN(C)C)CC1
Method in brief: as §1

ralimetinib = compound: CC(C)(C)Cn1c(N)nc2ccc(-c3[nH]c(C(C)(C)C)nc3-c3ccc(F)cc3)nc21 [ralimetinib]
Method in brief: as §1

[11] = compound: CC(C)(O)CC(=O)NCCn1ccc2ncnc(Nc3ccc(Oc4cccc(C(F)(F)F)c4)c(Cl)c3)c21
Method in brief: as §1

[12] = compound: CC(C)C1=C2N=C(C=C(N2N=C1)NCC3=CC=CC=C3)NCCCCCCN
Method in brief: as §1

[13] = compound: CC(C)C[C@@H](C=O)NC(=O)[C@H](CC(C)C)NC(=O)[C@H](CC(C)C)NC(=O)OCc1ccccc1
Method in brief: as §1

pinometostat = compound: CC(C)N(C[C@H]1O[C@@H](n2cnc3c(N)ncnc32)[C@H](O)[C@@H]1O)[C@H]1C[C@@H](CCc2nc3cc(C(C)(C)C)ccc3[nH]2)C1 [pinometostat]
Method in brief: as §1

[14] = compound: CC1=C(C(CC(=O)N1)C2=CC=C(C=C2)C(F)(F)F)C(=O)NC3=C(C=C4C(=C3)C=NN4)F
Method in brief: as §1

[15] = compound: CC1=C(C2=C(C=C1)C(=O)C3=CC=CC=C3N2CCCN)C
Method in brief: as §1

Measured: log2 fold change

PNPLA2 (UniProt Q96AD5)
Sequence of UniProt Q96AD5 (Q96AD5 whole entry, looked up): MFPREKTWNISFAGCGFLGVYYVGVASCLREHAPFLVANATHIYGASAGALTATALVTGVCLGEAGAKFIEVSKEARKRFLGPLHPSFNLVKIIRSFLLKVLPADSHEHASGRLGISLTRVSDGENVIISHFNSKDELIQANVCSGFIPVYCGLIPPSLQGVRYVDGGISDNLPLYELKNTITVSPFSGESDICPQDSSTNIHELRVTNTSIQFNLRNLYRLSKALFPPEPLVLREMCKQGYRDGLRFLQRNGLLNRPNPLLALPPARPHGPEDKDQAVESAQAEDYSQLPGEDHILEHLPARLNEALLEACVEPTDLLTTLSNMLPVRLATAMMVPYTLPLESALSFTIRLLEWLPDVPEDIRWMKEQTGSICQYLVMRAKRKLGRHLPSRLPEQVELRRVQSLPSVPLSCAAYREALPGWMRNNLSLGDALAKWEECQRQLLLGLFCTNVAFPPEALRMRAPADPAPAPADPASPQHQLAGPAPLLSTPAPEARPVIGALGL
inactive: erlotinib 0.017 | [1] 0.052 | [2] 0.007 | [3] -0.021 | [4] 0.045 | [5] 0.063 | [6] -0.015 | [7] -0.027 | [8] 0.101 | [9] -0.034 | IRAK-1-4 Inhibitor I -0.006 | ibrutinib 0.166 | [10] -0.116 | ralimetinib -0.009 | [11] 0.044 | [12] -0.184 | [13] 0.121 | pinometostat -0.018 | [14] -0.083 | [15] -0.004

PRKAB1 (UniProt Q9Y478)
Sequence of UniProt Q9Y478 (Q9Y478 whole entry, looked up): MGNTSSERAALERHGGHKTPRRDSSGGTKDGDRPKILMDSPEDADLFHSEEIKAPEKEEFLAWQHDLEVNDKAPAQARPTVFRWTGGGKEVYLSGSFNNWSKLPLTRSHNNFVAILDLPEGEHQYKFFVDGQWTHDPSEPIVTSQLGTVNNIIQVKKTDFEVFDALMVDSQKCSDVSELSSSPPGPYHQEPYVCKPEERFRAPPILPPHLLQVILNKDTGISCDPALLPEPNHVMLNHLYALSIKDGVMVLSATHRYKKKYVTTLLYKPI
inactive: erlotinib 0.043 | [1] 0.15 | [2] 0.052 | [3] -0.011 | [4] -0.06 | [5] 0.024 | [6] 0.019 | [7] 0.026 | [8] -0.076 | [9] 0.068 | IRAK-1-4 Inhibitor I 0.015 | ibrutinib -0.02 | [10] -0.184 | ralimetinib 0.022 | [11] -0.069 | [12] -0.006 | [13] -0.041 | pinometostat -0.048 | [14] 0.036 | [15] 0.015

PBX2 (UniProt P40425)
inactive: erlotinib 0.111 | [1] 0.076 | [2] 0.055 | [3] 0.007 | [4] 0.009 | [5] -0.039 | [6] 0.091 | [7] -0.098 | [8] -0.036 | [9] -0.269 | IRAK-1-4 Inhibitor I -0.078 | ibrutinib 0.023 | [10] -0.122 | ralimetinib 0.04 | [11] -0.145 | [12] -0.184 | [13] 0.078 | pinometostat -0.058 | [14] 0.131 | [15] -0.005

QKI (UniProt Q96PU8)
Sequence of UniProt Q96PU8 (Q96PU8 whole entry, looked up): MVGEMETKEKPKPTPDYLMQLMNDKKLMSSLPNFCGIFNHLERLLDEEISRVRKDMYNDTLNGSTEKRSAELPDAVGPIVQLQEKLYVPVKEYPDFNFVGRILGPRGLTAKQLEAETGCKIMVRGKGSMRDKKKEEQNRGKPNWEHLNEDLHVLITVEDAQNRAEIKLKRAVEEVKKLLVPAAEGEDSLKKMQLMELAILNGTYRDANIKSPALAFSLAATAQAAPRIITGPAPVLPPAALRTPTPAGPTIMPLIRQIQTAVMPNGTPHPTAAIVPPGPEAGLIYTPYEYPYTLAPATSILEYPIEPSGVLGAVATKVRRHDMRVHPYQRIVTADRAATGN
inactive: erlotinib -0.011 | [1] 0.051 | [2] -0.008 | [3] 0.003 | [4] 0.028 | [5] 0.007 | [6] -0.002 | [7] -0.032 | [8] -0.025 | [9] -0.007 | IRAK-1-4 Inhibitor I -0.034 | ibrutinib -0.004 | [10] -0.113 | ralimetinib 0.007 | [11] 0.019 | [12] -0.221 | [13] -0.005 | pinometostat -0.026 | [14] 0.046 | [15] -0.043

PCLAF (UniProt Q15004)
Sequence of UniProt Q15004 (Q15004 whole entry, looked up): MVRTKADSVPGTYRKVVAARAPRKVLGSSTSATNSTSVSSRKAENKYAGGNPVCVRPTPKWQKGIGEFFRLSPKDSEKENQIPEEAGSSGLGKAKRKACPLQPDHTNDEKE
inactive: erlotinib 0.073 | [1] -0.017 | [2] -0.066 | [3] 0.016 | [4] -0.039 | [5] 0.033 | [6] -0.105 | [7] -0.13 | [8] -0.036 | [9] 0.032 | IRAK-1-4 Inhibitor I 0.055 | ibrutinib 0.034 | [10] -0.061 | ralimetinib -0.012 | [11] 0.036 | [12] 0.184 | pinometostat -0.012 | [14] 0.139 | [15] -0.088
active: [13] 0.278

PSMC1 (UniProt P62191)
active: [13] -0.212
inactive: erlotinib -0.093 | [1] -0.063 | [2] -0.034 | [3] 0.037 | [4] -0.027 | [5] -0.028 | [6] -0.017 | [7] 0.029 | [8] 0.012 | [9] -0.004 | IRAK-1-4 Inhibitor I -0.053 | ibrutinib -0.024 | [10] 0.056 | ralimetinib 0.018 | [11] 0.002 | [12] 0.04 | pinometostat 0.032 | [14] 0.031 | [15] -0.007

PRKD2 isoform 3 (UniProt Q9BZL6)
inactive: erlotinib 0.04 | [1] 0.214 | [2] 0.022 | [3] 0.055 | [4] 0.003 | [5] 0.004 | [6] -0.126 | [7] -0.347 | [8] -0.04 | [9] -0.075 | IRAK-1-4 Inhibitor I -0.046 | ibrutinib -0.057 | ralimetinib 0.089 | [11] -0.302 | [12] -0.216 | [13] 0.074 | pinometostat 0.056 | [14] 0.192 | [15] -0.087
active: [10] -1.03

PRKAG1 isoform 3 (UniProt P54619)
active: [10] -0.266
inactive: erlotinib 0.025 | [1] 0.038 | [2] -0.016 | [3] -0.012 | [4] 0.083 | [5] 0.032 | [6] 0.037 | [7] -0.015 | [8] -0.007 | [9] 0.045 | IRAK-1-4 Inhibitor I 0.042 | ibrutinib -0.019 | ralimetinib 0.001 | [11] -0.011 | [12] -0.067 | [13] -0.025 | pinometostat 0.015 | [14] 0.079 | [15] 0.013

PCTP (UniProt Q9UKL6)
Sequence of UniProt Q9UKL6 (Q9UKL6 whole entry, looked up): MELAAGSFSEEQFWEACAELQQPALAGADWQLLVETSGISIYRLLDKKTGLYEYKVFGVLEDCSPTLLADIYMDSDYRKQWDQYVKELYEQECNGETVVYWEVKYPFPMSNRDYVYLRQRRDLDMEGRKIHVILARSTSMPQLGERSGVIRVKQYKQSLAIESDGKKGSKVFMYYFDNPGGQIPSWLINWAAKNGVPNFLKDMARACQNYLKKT
active: [12] -0.266
inactive: erlotinib 0.035 | [1] -0.04 | [2] 0.065 | [3] 0.046 | [4] 0.057 | [5] 0.076 | [6] 0.012 | [7] 0.002 | [8] 0.049 | [9] -0.035 | IRAK-1-4 Inhibitor I -0.009 | ibrutinib -0.018 | [10] 0.054 | ralimetinib -0.081 | [11] -0.091 | [13] -0.012 | pinometostat -0.013 | [14] 0.04 | [15] 0.005

PRIM1 (UniProt P49642)
active: [12] -0.319
inactive: erlotinib 0.005 | [1] 0.011 | [2] -0.044 | [3] 0.049 | [4] -0.005 | [5] 0.027 | [6] -0.09 | [7] 0.061 | [8] -0.033 | [9] -0.074 | IRAK-1-4 Inhibitor I -0.066 | ibrutinib -0.035 | [10] 0.007 | ralimetinib 0.048 | [11] -0.079 | [13] 0.046 | pinometostat 0.114 | [14] 0.026 | [15] -0.006

PHKA1 (UniProt P46020)
Sequence of UniProt P46020 (P46020 whole entry, looked up): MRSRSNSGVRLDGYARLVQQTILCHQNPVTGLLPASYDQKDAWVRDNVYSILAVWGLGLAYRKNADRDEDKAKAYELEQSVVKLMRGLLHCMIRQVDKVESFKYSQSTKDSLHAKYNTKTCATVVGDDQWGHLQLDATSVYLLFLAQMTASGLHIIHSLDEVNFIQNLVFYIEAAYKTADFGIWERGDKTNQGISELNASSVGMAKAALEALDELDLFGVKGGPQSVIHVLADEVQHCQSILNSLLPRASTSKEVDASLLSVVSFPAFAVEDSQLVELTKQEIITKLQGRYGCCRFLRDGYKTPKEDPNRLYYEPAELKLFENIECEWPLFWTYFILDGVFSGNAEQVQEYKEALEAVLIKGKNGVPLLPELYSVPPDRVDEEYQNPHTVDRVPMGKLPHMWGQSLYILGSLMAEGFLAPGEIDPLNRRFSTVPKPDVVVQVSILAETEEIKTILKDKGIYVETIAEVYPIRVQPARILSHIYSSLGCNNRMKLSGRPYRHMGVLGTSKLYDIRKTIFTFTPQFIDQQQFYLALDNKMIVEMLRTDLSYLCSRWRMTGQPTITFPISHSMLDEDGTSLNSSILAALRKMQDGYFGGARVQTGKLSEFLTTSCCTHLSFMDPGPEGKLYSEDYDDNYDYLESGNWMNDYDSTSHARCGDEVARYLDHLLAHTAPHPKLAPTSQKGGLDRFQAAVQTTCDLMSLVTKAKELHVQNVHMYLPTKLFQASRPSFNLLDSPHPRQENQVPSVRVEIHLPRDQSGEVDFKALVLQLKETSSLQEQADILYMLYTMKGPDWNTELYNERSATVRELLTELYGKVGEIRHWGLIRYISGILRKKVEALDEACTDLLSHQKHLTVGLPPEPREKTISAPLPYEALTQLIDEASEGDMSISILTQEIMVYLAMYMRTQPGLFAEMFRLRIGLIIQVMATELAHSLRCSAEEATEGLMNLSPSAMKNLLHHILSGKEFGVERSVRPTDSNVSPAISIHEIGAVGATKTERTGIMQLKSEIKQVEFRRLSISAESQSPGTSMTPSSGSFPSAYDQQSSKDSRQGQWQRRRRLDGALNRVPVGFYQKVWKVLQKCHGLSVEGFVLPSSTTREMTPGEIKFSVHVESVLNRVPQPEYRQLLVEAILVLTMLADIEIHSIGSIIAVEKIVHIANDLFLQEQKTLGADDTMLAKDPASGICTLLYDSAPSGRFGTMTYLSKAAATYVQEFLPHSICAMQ
inactive: erlotinib -0.028 | [1] -0.101 | [2] -0.051 | [3] 0.003 | [4] 0.057 | [5] 0.024 | [6] 0.152 | [7] -0.095 | [8] -0.105 | [9] -0.026 | IRAK-1-4 Inhibitor I -0.043 | ibrutinib -0.001 | [10] 0.306 | ralimetinib -0.03 | [11] -0.161 | [12] 0.011 | [13] 0.195 | pinometostat -0.023 | [14] 0.118 | [15] 0.022

PPT2 isoform 3 (UniProt Q9UMR5)
Sequence of UniProt Q9UMR5 (Q9UMR5 whole entry, looked up): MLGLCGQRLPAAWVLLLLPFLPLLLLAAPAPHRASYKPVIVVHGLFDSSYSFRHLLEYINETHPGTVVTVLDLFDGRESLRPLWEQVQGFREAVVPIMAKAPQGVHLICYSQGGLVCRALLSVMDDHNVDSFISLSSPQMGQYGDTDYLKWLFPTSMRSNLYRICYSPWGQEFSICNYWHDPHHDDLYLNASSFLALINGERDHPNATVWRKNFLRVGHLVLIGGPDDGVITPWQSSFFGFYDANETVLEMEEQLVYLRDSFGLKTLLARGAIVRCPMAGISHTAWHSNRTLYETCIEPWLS
inactive: erlotinib 0 | [1] 0.056 | [2] 0.033 | [3] -0.001 | [4] -0.026 | [5] -0.02 | [6] 0.038 | [7] 0.039 | [8] -0.012 | [9] 0.031 | IRAK-1-4 Inhibitor I 0.078 | ibrutinib 0.036 | [10] -0.04 | ralimetinib 0.052 | [11] 0.006 | [12] -0.17 | [13] -0.014 | pinometostat -0.041 | [14] -0.012 | [15] 0.037

PSMD1 (UniProt Q99460)
Sequence of UniProt Q99460 (Q99460 whole entry, looked up): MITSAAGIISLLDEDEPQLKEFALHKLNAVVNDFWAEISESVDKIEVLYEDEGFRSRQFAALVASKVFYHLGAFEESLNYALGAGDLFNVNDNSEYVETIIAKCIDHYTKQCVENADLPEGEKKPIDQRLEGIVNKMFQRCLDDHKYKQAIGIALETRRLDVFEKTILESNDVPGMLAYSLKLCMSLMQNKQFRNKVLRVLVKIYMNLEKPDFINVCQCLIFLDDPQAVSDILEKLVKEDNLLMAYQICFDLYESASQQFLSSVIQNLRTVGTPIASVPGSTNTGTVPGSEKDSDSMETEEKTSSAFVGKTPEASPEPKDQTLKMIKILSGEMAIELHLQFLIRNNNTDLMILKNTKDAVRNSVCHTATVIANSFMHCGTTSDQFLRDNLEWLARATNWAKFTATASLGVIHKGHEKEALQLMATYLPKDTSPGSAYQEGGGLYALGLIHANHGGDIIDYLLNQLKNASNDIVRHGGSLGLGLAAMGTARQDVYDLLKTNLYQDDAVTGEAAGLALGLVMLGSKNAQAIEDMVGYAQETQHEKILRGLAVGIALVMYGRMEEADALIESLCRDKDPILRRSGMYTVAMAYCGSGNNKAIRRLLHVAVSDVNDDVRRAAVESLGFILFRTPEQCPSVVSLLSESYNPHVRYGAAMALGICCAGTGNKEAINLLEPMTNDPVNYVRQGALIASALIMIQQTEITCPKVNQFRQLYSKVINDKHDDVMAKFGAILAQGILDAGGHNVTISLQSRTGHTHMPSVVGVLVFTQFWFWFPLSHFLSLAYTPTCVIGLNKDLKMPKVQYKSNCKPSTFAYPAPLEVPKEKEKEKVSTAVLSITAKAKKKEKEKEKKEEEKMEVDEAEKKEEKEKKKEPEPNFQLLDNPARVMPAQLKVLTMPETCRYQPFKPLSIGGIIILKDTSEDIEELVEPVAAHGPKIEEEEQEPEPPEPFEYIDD
active: [13] -0.254
inactive: erlotinib -0.08 | [1] -0.074 | [2] 0.028 | [3] 0.021 | [4] -0.061 | [5] -0.018 | [6] 0.062 | [7] 0.034 | [8] 0.001 | [9] -0.025 | IRAK-1-4 Inhibitor I -0.037 | ibrutinib -0.022 | [10] 0.03 | ralimetinib 0.061 | [11] 0.009 | [12] 0.054 | pinometostat 0.023 | [14] 0.028 | [15] -0.004

PUF60 (UniProt Q9UHX1)
Sequence of UniProt Q9UHX1 (Q9UHX1 whole entry, looked up): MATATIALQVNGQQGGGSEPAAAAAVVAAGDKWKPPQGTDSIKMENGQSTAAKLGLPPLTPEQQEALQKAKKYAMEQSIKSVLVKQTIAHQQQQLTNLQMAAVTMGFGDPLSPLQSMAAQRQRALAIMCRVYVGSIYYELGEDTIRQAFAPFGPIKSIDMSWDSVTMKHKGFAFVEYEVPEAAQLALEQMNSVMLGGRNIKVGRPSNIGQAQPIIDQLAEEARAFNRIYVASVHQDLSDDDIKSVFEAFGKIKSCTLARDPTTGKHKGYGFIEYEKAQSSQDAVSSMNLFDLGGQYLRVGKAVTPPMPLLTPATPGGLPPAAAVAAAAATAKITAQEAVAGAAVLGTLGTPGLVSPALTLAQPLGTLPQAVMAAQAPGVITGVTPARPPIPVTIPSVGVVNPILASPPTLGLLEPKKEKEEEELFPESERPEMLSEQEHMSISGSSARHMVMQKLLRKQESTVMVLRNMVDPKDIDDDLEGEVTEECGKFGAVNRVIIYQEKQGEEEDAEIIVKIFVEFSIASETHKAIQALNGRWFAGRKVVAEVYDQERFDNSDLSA
active: [10] -0.352 | [12] -0.235
inactive: erlotinib -0.011 | [1] 0.172 | [2] -0.005 | [3] 0.014 | [4] -0.071 | [5] -0.026 | [6] 0.013 | [7] 0.02 | [8] -0.072 | [9] -0.141 | IRAK-1-4 Inhibitor I -0.11 | ibrutinib -0.018 | ralimetinib 0.049 | [11] -0.016 | [13] -0.003 | pinometostat -0.016 | [14] 0.001 | [15] 0.016

PRG4 (UniProt Q92954)
inactive: erlotinib 0.002 | [1] -0.109 | [2] 0.011 | [3] -0.085 | [4] 0.15 | [5] 0.024 | [6] -0.139 | [7] -0.171 | [8] -0.143 | [9] 0.031 | IRAK-1-4 Inhibitor I -0.072 | ibrutinib -0.005 | [10] 0 | ralimetinib 0.011 | [11] 0.059 | [12] 0.29 | [13] 0.054 | pinometostat -0.068 | [14] 0.039 | [15] -0.127

PPIL2 (UniProt Q13356)
Sequence of UniProt Q13356 (Q13356 whole entry, looked up): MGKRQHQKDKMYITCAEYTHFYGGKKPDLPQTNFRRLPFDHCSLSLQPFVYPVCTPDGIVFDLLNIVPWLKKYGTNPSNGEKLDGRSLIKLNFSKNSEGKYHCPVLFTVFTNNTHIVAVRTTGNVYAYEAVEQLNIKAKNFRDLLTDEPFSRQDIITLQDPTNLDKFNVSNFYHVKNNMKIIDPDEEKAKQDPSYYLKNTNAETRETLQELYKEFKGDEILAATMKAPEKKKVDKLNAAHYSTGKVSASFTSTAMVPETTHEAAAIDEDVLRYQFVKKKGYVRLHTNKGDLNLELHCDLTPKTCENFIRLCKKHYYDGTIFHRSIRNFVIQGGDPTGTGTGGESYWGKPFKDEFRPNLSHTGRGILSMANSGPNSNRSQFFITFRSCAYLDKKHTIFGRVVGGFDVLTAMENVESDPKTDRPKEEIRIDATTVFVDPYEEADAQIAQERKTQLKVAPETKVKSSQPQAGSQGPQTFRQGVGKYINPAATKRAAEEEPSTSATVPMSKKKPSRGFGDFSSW
inactive: erlotinib 0.061 | [1] 0.072 | [2] 0.064 | [3] -0.033 | [4] 0.047 | [5] 0.004 | [6] 0.026 | [7] 0.067 | [8] -0.052 | [9] -0.079 | IRAK-1-4 Inhibitor I -0.097 | ibrutinib -0.048 | [10] -0.077 | ralimetinib 0 | [11] -0.081 | [12] -0.044 | [13] 0.096 | pinometostat -0.063 | [14] -0.043 | [15] 0.062
